# This is a sample that favours compounds with a hit; in the whole collection about 19% have one here.
# TDP1 cell CPT: DT40-hTDP1 cell growth loss with CPT; chicken DT40 Tdp1-/-;hTDP1 cells + 20 nM CPT, ATP luminescence, 48 h; Potency, µM (series often up to 46.2 µM), inactives show top-dose activity change, negative = growth inhibition, usual class: inhibitors; actives 12% (n = 420,000); AID 686979; note: nearly all actives have a fitted effect of over 55% in size
#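 Chicken DT40 Tdp1-/- cells complemented with human TDP1, 400 cells/well, exposed to compounds plus 20 nM camptothecin for at least 48 h at 37 C; viability read as ATP content by CellTiter-Glo luminescence.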
# HT1080-NT tox: kills 2HG-producing HT-1080-NT fibrosarcoma cells. actives 1.6% (n = 360,000). AID 686970. HT-1080-NT fibrosarcoma viability, CellTiter-Glo ATP luminescence, 48 h. Potency, µM (top dose mostly 46.1 µM), for inactives: top-dose activity, negative = less viability, usual class: cytotoxic;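 note: NT is the 2HG producing partner of a matched IDH1 knockdown line; 0% = DMSO-treated cells and -100% = media-only wells without cells; nearly all actives have a fitted effect of over 55% in size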
#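 Compounds were tested in concentration-response format on HT-1080-NT cells for 48 hours at 37 degrees C. Cell viability came from CellTiter-Glo luminescence; curves were classified by r2, response magnitude and activity.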
# KB-3-1 cytotox: KB-3-1 parental cell cytotoxicity | actives 1.4% (n = 400,000) | Potency, µM (top dose mostly 46.1 µM), most hits filed as cytotoxic | KB-3-1 viability, CellTiter-Glo ATP luminescence, 72 h; note: nearly all actives have a fitted effect of over 60% in size
#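 72 h, 37 °C compound treatment of KB-3-1 parental cells; CellTiter-Glo added, 10 min, luminescence read. Data corrected against DMSO-only plates and normalized before curve fitting.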
# TDP1 cell noCPT: qHTS for Inhibitors of human tyrosyl-DNA phosphodiesterase 1 (TDP1): qHTS in cells in absence of CPT; DT40 Tdp1-/- hTDP1 cells, no CPT, ATP luminescence, 48 h; Potency, µM (highest dose often 46.2 µM), for inactives: top-dose activity change, negative = growth inhibition, most hits filed as inhibitors; actives 15% (n = 420,000); AID 686978, 2013; note: nearly all actives have a fitted effect of over 55% in size
#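 Compound effects on proliferation are scored in DT40 Tdp1-/-;hTDP1 cells in the absence of CPT. ATP levels (CellTiter-Glo luminescence) are recorded after a ≥48 hr, 37 °C incubation.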
# KB-V1 cytotox: kills drug-selected multidrug resistant KB-V1 cells. Potency, µM (highest dose often 46.1 µM), actives largely listed as cytotoxic. KB-V1 MDR cells viability, CellTiter-Glo, 72 h. actives 3.4% (n = 400,000); note: nearly all actives have a fitted effect of over 60% in size
#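 KB-V1 cells (P-gp-expressing MDR subline of KB-3-1) in phenol-red-free DMEM with 10% FBS were exposed to library compounds over a concentration series for 72 h at 37 degrees C. Viability read by CellTiter-Glo luminescence; concentration-effect curves fitted after normalization.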
# HT1080 IDH1KD tx: kills HT-1080 cells with IDH1 knockdown; HT-1080 IDH1 knockdown viability, ATP luminescence, 48 h; Potency, µM (titrated, usually from 46.1 µM), inactives show at the highest dose activity, negative = toxicity, most hits filed as cytotoxic; actives 2% (n = 360,000); AID 686971;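 note: 0% = DMSO wells and -100% = cell-free medium wells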
#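 HT-1080-IDH1KD cells (IDH1 knocked down), 750/well in RPMI with 5% FBS, treated with compound 48 h at 37 degrees C. Viability by CellTiter-Glo luminescence, normalised to DMSO and no-cell wells; concentration-response curves classed.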
# * = called active by the depositor; i = inactive; ? = inconclusive; · = not tested or not shown; [ ] = another dose, or the depositor's remark. Calls come from the whole dose curve; as a rule, active = well fitted curve in the direction sought with a large enough effect; inconclusive = small, poorly fitted or top-dose-only effect, or another doubt; inactive = no such curve, though single readings can be large; an effect the other way counts as inactive or inconclusive. Unless noted, % is set by controls: 0 for no effect and ±100 for the full control effect; potency is the fitted concentration of half-maximal effect.
SMILES,TDP1 cell CPT,HT1080-NT tox,KB-3-1 cytotox,TDP1 cell noCPT,KB-V1 cytotox,HT1080 IDH1KD tx
CC(OC(=O)CNC(=O)c1ccc2ccccc2c1)C(=O)NC1CCCCC1C (configuration not stated),-15.3%,0.0%,i,-23.3%,i,8.7%
CCC(C)c1ccc(OCC(=O)Nc2ccc(-c3nc4ncccc4o3)cc2)cc1 (configuration not stated),?,·,i,?,i,·
CNC(=O)C1CCC(Cn2c(=O)c3sccc3n(CC(=O)Nc3cc(C)cc(C)c3)c2=O)CC1 (configuration not stated),?,·,i,10.3µM*,?,·
Cc1ccc(Nc2cc(C)nn2-c2nc(C)cc(C)n2)cc1,5.8µM*,?,?,5.8µM*,i,?
COc1ccc(NC(=O)c2noc(C(C)C)c2[N+](=O)[O-])cc1,?,23.1µM*,i,?,i,?
Cc1ccc(C(=O)c2cn(Cc3ccc(F)cc3)c3nc(C)ccc3c2=O)cc1,16.4µM*,·,i,23.1µM*,i,·
O=C(N/N=C/c1ccc(-c2ccc([N+](=O)[O-])cc2)o1)c1cccnc1,1.2%,?,i,-21.7%,i,?
COc1ccccc1C(CNC(=O)CNC(=O)c1ccc(Cl)c(Cl)c1)N1CCCC1 (configuration not stated),-10.4%,-8.1%,i,16.4µM*,i,0.8%
COc1cccc(OCCOc2ccc(/C=C3\C(=N)N4N=C(S(C)(=O)=O)SC4=NC3=O)cc2OC)c1,-13.2%,2.5%,i,-3.4%,i,-0.4%
CCOC(=O)c1c(N)c(C#N)cn1-c1ccccc1,-29.9%,1.3%,i,0.9%,i,-22.0%
O=C(Nc1ccc(S(=O)(=O)NC2=NCCCCC2)cc1)c1ccc(C(F)(F)F)cc1,?,-2.2%,20.6µM*,?,20.6µM*,-10.8%
CS(=O)(=O)Nc1cccc(-c2cnc3ccccc3n2)c1,-6.4%,-0.3%,i,20.6µM*,i,-1.8%
CCCN1Cc2cccc(C(N)=O)c2C1=O,8.2µM*,-5.6%,i,?,?,-2.8%
COc1ccc(Cl)cc1NC(=O)N1CCC2(CC1)Oc1ccccc1C(=O)N2Cc1ccc(F)cc1,?,·,i,?,i,·
c1cncc(OC2CCN(Cc3ccc4c(c3)CN(Cc3nc5ccccc5s3)CCO4)CC2)c1,4.6%[9.04 µM],·,·,-12.9%,·,·
C[C@@H]1CN([C@@H](C)CO)C(=O)CCCn2cc(nn2)CO[C@H]1CN(C)C(=O)c1ccc2ccn(C)c2c1,4.7%,-12.4%,i,?,i,3.1%
Oc1ccc(NCc2ccc(OCc3ccccc3)cc2)cc1,6.51µM*,23.1µM*,?,11.6µM*,i,?
O=C(CSc1nc(C2CC2)nc2ccccc12)Nc1ccccc1N1CCOCC1,?,-0.2%,i,?,i,-9.4%
Cc1cc(=O)oc2cc(O[C@@H]3O[C@H](CO)[C@H](O)[C@H](O)[C@H]3O)ccc12,23.3%,0.1%,i,1.3%,i,10.9%
CC(C(=O)Nc1ccc(Cl)cc1)N1C(=O)NC2(CCCC2)C1=O (configuration not stated),?,-3.6%,i,20.6µM*,i,-15.3%
COCCCNC(=O)CC1C[C@H](C(=O)N2CCCCC2)[C@@]2(CCc3ccccc3)c3[nH]c4ccc(OC)cc4c3CCN2C1=O (some centres not stated),?,-0.6%,i,?,i,3.4%
CCCCN1C(=O)C(O)(CC(=O)c2ccc(C(C)(C)C)cc2)c2ccccc21 (configuration not stated),20.6µM*,·,·,14.6µM*,·,·
Cc1cccc(NS(=O)(=O)c2cccc(C(=O)N3CCCCCC3)c2)c1,?,-1.7%,i,?,i,-6.2%
CCOc1ccc(-c2nc(N)ncc2Oc2cccc(OC)c2)c(O)c1,?,-25.0%,?,18.4µM*,?,?
Cc1[nH][nH]c(=O)c1C(c1c(C)[nH][nH]c1=O)c1cn(Cc2ccccc2Cl)c2ccccc12,5.8µM*,?,7.31µM*,5.17µM*,18.4µM*,18.4µM*
SMILES,TDP1 cell CPT,HT1080-NT tox,KB-3-1 cytotox,TDP1 cell noCPT,KB-V1 cytotox,HT1080 IDH1KD tx
Cc1nc(-c2ccc(F)cc2)c(CC(=O)Nc2ccc(C)c(S(=O)(=O)N3CCOCC3)c2)s1,10.3µM*,-13.3%,i,?,i,-15.7%
CC(C)N(C(=O)Nc1ccc2nsnc2c1)C(C)C,?,18.4µM*,?,?,?,?
Nc1nc(-c2cccc(NS(=O)(=O)c3ccccc3)c2)cs1,?,-5.1%,i,?,?,-16.8%
CSCc1nc2sc(C(=O)Nc3nc(C)cs3)c(C)c2c(=O)[nH]1,?,-12.6%,i,?,i,-19.7%
CCOc1cc(C(=O)NCCCn2ccnc2)cc(OCC)c1OCC,0.8%,8.6%,i,13.4%,?,7.9%
O=C1CC(C(=O)O)(c2ccccc2)c2cccc(F)c21 (configuration not stated),6.7%,-0.2%,i,-3.5%,i,1.9%
COc1ccc(-n2c(=O)c(-c3cc(F)cc(F)c3)nc3cnc(N4CCNCC4)nc32)cc1,14.6µM*,·,·,20.6µM*,·,·
O=c1cc(N2CCN(c3cccc(Cl)c3)CC2)[nH]c(=O)n1C1CCCCC1,?,5.6%,?,1.64µM*,?,2.5%
Cn1c(=O)[nH]c(=O)c2c1nc(N1CCCCCC1)n2CCSc1nc2ccccc2[nH]1,-14.7%,1.3%,i,-27.5%,i,16.8%
O=C(Nc1ccc2c(c1)OCO2)Nc1ccccc1F,9.2µM*,?,?,5.8µM*,?,?

# Bioassay records deposited in PubChem by National Center for Advancing Translational Sciences (NCATS).
